Experimental data as given in PubChem BioAssay AID488922 (Johns Hopkins Ion Channel Center, 2010).
Among all 310,000 compounds or so, about 3,800 (1.2%) were called active.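 How the source made its calls: active means ratio B-score over 3 SD below the library mean, with starting fluorescence within 5 SD of its mean; inactive means the rest, inconclusive results apart.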 For the sample, actives were picked, then their nearest neighbours and some compounds at random.

target: Potassium channel subfamily K member 9 (Homo sapiens) (UniProt Q9NPC2); test: blockers of human TASK-3 (KCNK9) channel – HEK293 cells, thallium flux, primary screen (AID 488922); conditions: HEK293 KCNK9, FluxOR thallium flux fluorescence, at 10 µM; hits give low values;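 on B-score: negative B-score means less thallium flux so channel inhibition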
Sequence (Q9NPC2 whole entry, looked up): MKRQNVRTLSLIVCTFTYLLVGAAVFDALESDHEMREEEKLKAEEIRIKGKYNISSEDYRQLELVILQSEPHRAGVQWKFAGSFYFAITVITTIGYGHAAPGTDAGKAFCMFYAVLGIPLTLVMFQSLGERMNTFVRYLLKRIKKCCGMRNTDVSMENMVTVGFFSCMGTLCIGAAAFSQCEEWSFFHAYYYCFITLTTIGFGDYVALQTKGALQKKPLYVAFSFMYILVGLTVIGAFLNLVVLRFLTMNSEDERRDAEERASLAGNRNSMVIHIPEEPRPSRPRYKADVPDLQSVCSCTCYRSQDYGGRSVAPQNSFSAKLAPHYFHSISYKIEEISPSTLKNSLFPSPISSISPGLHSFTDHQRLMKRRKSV

B-score, active:
CC1(c2cccc([N+](=O)[O-])c2)CC(C)(C)N(C(=O)c2ccccc2)c2ccccc21 (configuration not stated) -7.5, O=[N+]([O-])/C=C/c1ccc2c(ccn2Cc2ccccc2)c1 -9.63, Cn1nc(-c2ccccc2)c(CSc2cccc(Cl)c2)c1Cl -8.39, CCCCn1ccnc1C(=O)c1cccc(S(=O)(=O)N2c3ccccc3CC2C)c1 (configuration not stated) -11.8, CSc1cccc(NC(=S)N(C(C)C)C(C)c2ccccn2)c1 (configuration not stated) -17.5, CCOC(=O)[C@@H]1[C@H]2COc3ccc(Br)cc3[C@H]2N2C(=O)N(c3ccc(Cl)cc3)C(=O)[C@@]12C -10.9

B-score, inactive:
COc1ccc(C(C)C)cc1S(=O)(=O)Nc1ncn[nH]1, C/C(=N\NC(=O)CCn1nc(C)cc1C)C(C)(C)C, C[C@H](NC(=O)C1CC(=O)N(c2ccc3c(c2)OCO3)C1)C(=O)NCc1ccco1 (some centres not stated), O=C1/C(=C/c2cccs2)CCC1C1CCCC1 (configuration not stated), O=S(=O)(NCC1CCCO1)c1cnc(Cl)c(Cl)c1 (configuration not stated), COc1ccc(-c2nnn(CC(=O)N(CCO)C(C(=O)NC3CCCC3)c3ccc(F)cc3)n2)cc1 (configuration not stated), CCC1C(=O)NCCN1C(=O)c1ccc2nc(Cc3ccc(OC)cc3)oc2c1 (configuration not stated), COc1ccc(NC(=O)c2sc3nc(C)nc(N4CCN(c5ccccn5)CC4)c3c2C)c(OC)c1, COC(=O)c1cc(NC(=O)CC2C(=O)NCCN2C(=O)c2ccc(F)cc2)cc(C(=O)OC)c1 (configuration not stated), CCc1ccccc1NC(=O)CCOc1ccccc1, O=C(c1ccccc1Cl)N(Cc1ccccc1F)N1C(=O)CCCC1=O, COc1ccc(C2CC(c3cccs3)=NN2C(=O)CSc2nncs2)cc1OC (configuration not stated), CCOC(=O)c1sc(=S)n2c1[nH]c(=O)c1ccc(C(=O)OC)cc12, O=C(OCCN1CCOCC1)C1(c2ccccc2)CCCCC1, Cc1ccccc1NC(=S)NNC(=O)c1cccc(Br)c1, Cc1ccnc(N2C(=O)c3ccccc3C2Nc2ccc3c(c2)OCCO3)c1 (configuration not stated), COc1ccc(N2CCN(C(=O)CNC(=O)c3ccc(Br)o3)CC2)cc1, CC(C)(C)NC(=O)Cn1c(SCC(=O)Nc2nccs2)nc2ccccc21, CC(C)Cc1nnc(NC(=O)CN2C(=O)NC3(CCCCC3)C2=O)s1, CCOC(=O)C1=C(C)N=C2c3ccccc3C(=O)C2C1c1ccc(Br)cc1 (configuration not stated), CCN(CC)CCn1cnc2c1c(=O)n(CCOC(=O)c1cc(OC)c(OC)c(OC)c1)c(=O)n2C, CC(=O)N1Cc2ccccc2CC1C(=O)O (configuration not stated), CN(C)S(=O)(=O)c1cccc(NC(=O)COC(=O)C2(c3ccccc3F)CCCC2)c1, COc1ccc(OC)c(CNC(=O)CCc2nc(-c3cccs3)no2)c1, CCCCC(=O)NNC(=S)NC(=O)C(c1ccccc1)c1ccccc1, O=C(CSc1ccc(-c2ccco2)nn1)Nc1cccc(F)c1
